In the assay the target is NADPH oxidase 5 (Homo sapiens) (UniProt Q96PH1). Put plainly: NOX5-dependent H2O2 signal modulators, primary screen, NOX inhibitor project, cell-based, HEK293-NOX5, Amplex Red fluorescence (AID 1161). The settings on record: HEK293-NOX5, ionomycin, 45 min, higher = more signal.
Sequence of NADPH oxidase 5 (Homo sapiens) (Q96PH1 whole entry, looked up): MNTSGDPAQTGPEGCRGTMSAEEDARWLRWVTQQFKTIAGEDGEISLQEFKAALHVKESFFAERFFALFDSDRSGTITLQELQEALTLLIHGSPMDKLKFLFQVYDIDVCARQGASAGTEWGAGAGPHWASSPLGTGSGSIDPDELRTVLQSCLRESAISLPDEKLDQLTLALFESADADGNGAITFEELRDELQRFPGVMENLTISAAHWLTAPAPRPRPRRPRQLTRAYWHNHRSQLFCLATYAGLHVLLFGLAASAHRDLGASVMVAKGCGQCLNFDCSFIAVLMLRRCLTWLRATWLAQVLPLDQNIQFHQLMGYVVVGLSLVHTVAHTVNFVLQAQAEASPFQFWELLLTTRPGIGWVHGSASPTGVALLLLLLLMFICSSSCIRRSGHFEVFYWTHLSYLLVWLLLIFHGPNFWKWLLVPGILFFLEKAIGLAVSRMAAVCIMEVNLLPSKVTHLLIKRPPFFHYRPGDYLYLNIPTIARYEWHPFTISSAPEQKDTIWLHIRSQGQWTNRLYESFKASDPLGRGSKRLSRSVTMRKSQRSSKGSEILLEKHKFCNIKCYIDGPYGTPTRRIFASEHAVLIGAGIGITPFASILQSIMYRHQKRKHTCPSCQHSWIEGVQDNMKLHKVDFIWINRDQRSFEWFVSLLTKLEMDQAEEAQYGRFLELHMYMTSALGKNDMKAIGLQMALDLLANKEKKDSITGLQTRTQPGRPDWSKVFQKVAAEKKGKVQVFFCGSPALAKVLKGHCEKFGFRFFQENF
Take `COc1cc2c(cc1O)C(c1cccs1)N(Cc1cc3c(cc1Br)OCO3)CC2` (configuration not stated): the z-score is -2.26.

`CCC#CCN(Cc1ccccc1Br)[C@H](/C=C/C1CC1)[C@@H](O)Cc1ccccc1` came in with a z-score of -1.2.

As to `COC(=O)[C@@]1(Cc2ccccc2)[C@H]2c3cc(C(=O)N4CCCC4)n(CCc4ccccn4)c3C[C@H]2CN1C(=O)c1ccccc1`, the z-score was -3.01.

For `CCCCC(CC)C(O)C1C=CC2C(=O)N(c3ccccc3)C(=O)C2N1Nc1ccccc1F` (configuration not stated), the z-score came to 1.01.

With `[N-]=[N+]=Nc1ccccc1[C@@H]1OC(c2ccc(OCCCO)cc2)=N[C@]1(Cc1ccccc1)C(=O)N1CCCCC1`, the z-score is -1.77.

As to `CC1CC/C=C\[C@H]2OC34C=CCN(C(C)C)C(=O)[C@H]3N(CCO)C(=O)[C@@H]4C2C(=O)O1` (some centres not stated), the z-score came out at 2.03.

`CCOC(=O)C1=C[C@@H](C(C)(C)C)N(S(=O)(=O)c2ccc(C)cc2)[C@H]1c1cccc2ccccc12` had a z-score of 0.139.

As to `CC(C)[Si]1(C(C)C)OCc2cc(-c3ccc(-c4ccc(Cl)c(Cl)c4)o3)nc(-c3ccccc3)c21`, the z-score was found to be 0.701.

As to `CCCCCCc1nc(Cc2cc(OC)c(OC)c(OC)c2)cc2c1[Si](C(C)C)(C(C)C)OC2`, the z-score was -5.31.

Molecule `C=CC[C@@H](OC(=O)Nc1ccc(SC)cc1)c1ccc(O)c(F)c1` displayed a z-score of -3.25.

Molecule `Cc1ccc(NN2C(C(O)c3c(F)cccc3Cl)C=CC3C(=O)N(C4CCCCC4)C(=O)C32)cc1` (configuration not stated) came in with a z-score of -1.67.

`COc1ccc([Si](C)(C)[C@@H]2[C@@H](CC(=O)N(CCO)Cc3ccccc3)O[C@]3(C(=O)N(Cc4cccc(N5CCCCC5=O)c4)c4ccccc43)[C@H]2C)cc1` showed a z-score of 3.58.

Source of the values: PubChem BioAssay.
